# In PubChem BioAssay (NCI):
# Compounds without any hit were thinned out: in the full panel of roughly 83,000, 20% have a hit.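 Assay: single dose, 48 h. Readout: percent growth (0 = no net growth; negative = cell death). Active: <10.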 The source made the active and inactive calls.
# System: NCI-H322M lung
# Test: NCI-60 one-dose screen, 48 h (100 = growth as untreated, 0 = no growth, -100 = all killed)
# Settings: 10 µM
row,SMILES,growth
1,COC(=O)[C@]12CC[C@@H](C)[C@H](C)[C@@H]1C1=CC[C@@H]3[C@@]4(C)C[C@@H](O)[C@H](O)[C@@](C)(CO)[C@@H]4[C@H](O)C[C@@]3(C)[C@]1(C)CC2,-29% (active)
2,O=C1/C(=C/c2ccc(O)cc2)Oc2ccc(Cl)cc21,82.8% (inactive)
3,COc1ccc(/C=C2\CCC3C(CCCC34OCCO4)C2=O)cc1 (centres undefined),79.5% (inactive)
4,Cc1ccc2c3c(cccc13)-c1ccccc1C2=O,92.4% (inactive)
5,COc1ccc(C(=O)/C=C/c2cc(-c3ccc4c(c3)OCO4)n[nH]2)cc1OC,36.3% (inactive)
6,N=C(N)c1ccc(-c2ccc(-c3ccccc3)s2)cc1F,-88.5% (active)
7,CN(C)c1ccc2c(c1)OC(N)=C(C#N)C2c1ccc2c(c1)CCCN2C (centres undefined),52.3% (inactive)
8,CCOC(=O)c1c(C(F)(F)F)n([O-])c2ccc(OC)cc2[n+]1=O,58% (inactive)
9,CNC(=O)c1cc(Oc2ccc(NC(=O)Nc3ccc(Cl)c(OC4CCCCC4)c3)c(F)c2)ccn1,75.8% (inactive)
10,COC(=O)[C@]12CC[C@@H](C)[C@H](C)[C@@H]1C1=CC[C@@H]3[C@@]4(C)CC(=O)[C@H](O)[C@@]5(C)COC(=C45)C[C@@]3(C)[C@]1(C)CC2,-73.4% (active)
11,O=[N+]([O-])c1ccc(-c2nc(Cl)c3c(n2)CCCC3)o1,102% (inactive)
12,C/C(=N\NC(N)=S)C(C)(C)O,104% (inactive)
13,FC(F)(F)c1ccc(-c2ncc(-c3ccc(C(F)(F)F)cc3)c(NCc3cc(C(F)(F)F)cc(C(F)(F)F)c3)n2)cc1,90.9% (inactive)
14,Oc1[nH]c2ccccc2c1/C=c1/cc2c(c(-c3ccc(C(F)(F)F)cc3)n1)=Nc1ccccc1-2,93.8% (inactive)
15,Cc1ccc(C(=O)O)c(N)c1C,96.1% (inactive)
16,CC(=O)n1nc(C(=O)OC(C)(C)C)c2cc(F)c(F)cc21,102% (inactive)
17,COc1cc(N=C2C(=O)N(Cc3ccccc3)c3ccccc32)cc(OC)c1OC,108% (inactive)
18,NC(N)=NS(=O)(=O)c1ccc(Nc2ccc3nnc(-c4ccncc4)n3n2)cc1,103% (inactive)
19,CC(=O)c1ccc(NCn2nc(-c3ccc(Cl)cc3)oc2=S)cc1,110% (inactive)

# System: NCI-H460 lung
# Test: as above
# Settings: 10 µM
row,SMILES,growth
1,CNC(=S)Sc1ccc([N+](=O)[O-])cc1[N+](=O)[O-],102% (inactive)
2,O=C(CCc1ccccc1)N1CCN(C(=O)CCc2ccccc2)CC1,114% (inactive)
3,Cn1cnc([N+](=O)[O-])c1/C=C1\Oc2ccc(Cl)cc2C1=O,99.4% (inactive)
4,NC1CCC(Nc2nc(NCc3ccc(-c4ccco4)nc3)c3ncn(C4CCCC4)c3n2)CC1 (centres undefined),4.97% (active)
5,CCCCCN(CCCCC)C(C)C(O)c1ccc2cc(Cl)c3ccccc3c2c1 (centres undefined),80.5% (inactive)
6,O=C(NNC(=O)c1ccncc1)Nc1ccc([N+](=O)[O-])cc1,105% (inactive)
7,CC1(C)CNC(=O)N1,106% (inactive)
8,CCn1nc(-c2ccccn2)c2cccnc2c1=S,53.7% (inactive)
9,CCN(CC)CCn1c(=N)n(CC(O)c2ccc(Cl)c(Cl)c2)c2ccccc21 (centres undefined),104% (inactive)
10,O=C(O)c1ccc(CNc2ccc(C(=O)CCl)cc2)cc1,103% (inactive)
11,COc1cc(CSc2nc3ccc(C)cc3c(=O)n2Cc2ccccc2)cc(OC)c1OC,17.7% (inactive)
12,COc1cc(C(c2c[nH]c3ccccc23)N2CCCC2)ccc1OCc1ccccc1 (centres undefined),98.9% (inactive)
13,Cn1c([N+](=O)[O-])cnc1C=C1C(=O)c2ccccc2C1=O,68.9% (inactive)
14,[O-]c1c[n+](-c2ccc(Cl)cc2)no1,101% (inactive)
15,O=C1CC[C@@H](C(=O)N[C@H]2CSSC[C@@H](C(=O)NCCc3ccccc3)NC(=O)[C@H](Cc3ccccc3)NC(=O)[C@@H]3CCCN3C(=O)[C@@H]3CCCN3C2=O)N1,101% (inactive)
16,COc1cc(C2C(C#N)=C(c3c[nH]c4ccccc34)Nc3nc(N)[nH]c(=O)c32)cc(OC)c1OC (centres undefined),106% (inactive)
17,COc1cc(C(=O)n2nc(N)c3c(C)cc(C)nc32)cc(OC)c1OC,89.9% (inactive)
18,N#CN1CC[C@H](C(=O)Nc2ncc(-c3ccccc3)s2)C1,2.02% (active)

row,SMILES,growth
1,COC(=O)[C@]12CC[C@@H](C)[C@H](C)[C@@H]1C1=CC[C@@H]3[C@@]4(C)C[C@@H](O)[C@H](O)[C@@](C)(CO)[C@@H]4[C@H](O)C[C@@]3(C)[C@]1(C)CC2,-72.5% (active)
2,COc1ccc(/C=C2\CCC3C(CCCC34OCCO4)C2=O)cc1 (centres undefined),105% (inactive)
3,Cc1ccc2c3c(cccc13)-c1ccccc1C2=O,96.2% (inactive)
4,COc1ccc(C(=O)/C=C/c2cc(-c3ccc4c(c3)OCO4)n[nH]2)cc1OC,15.7% (inactive)
5,N=C(N)c1ccc(-c2ccc(-c3ccccc3)s2)cc1F,-79.5% (active)
6,CN(C)c1ccc2c(c1)OC(N)=C(C#N)C2c1ccc2c(c1)CCCN2C (centres undefined),12.4% (inactive)
7,CCOC(=O)c1c(C(F)(F)F)n([O-])c2ccc(OC)cc2[n+]1=O,18.7% (inactive)
8,CNC(=O)c1cc(Oc2ccc(NC(=O)Nc3ccc(Cl)c(OC4CCCCC4)c3)c(F)c2)ccn1,37.9% (inactive)
9,COC(=O)[C@]12CC[C@@H](C)[C@H](C)[C@@H]1C1=CC[C@@H]3[C@@]4(C)CC(=O)[C@H](O)[C@@]5(C)COC(=C45)C[C@@]3(C)[C@]1(C)CC2,-51.8% (active)
10,O=[N+]([O-])c1ccc(-c2nc(Cl)c3c(n2)CCCC3)o1,34% (inactive)
11,FC(F)(F)c1ccc(-c2ncc(-c3ccc(C(F)(F)F)cc3)c(NCc3cc(C(F)(F)F)cc(C(F)(F)F)c3)n2)cc1,38.5% (inactive)
12,Oc1[nH]c2ccccc2c1/C=c1/cc2c(c(-c3ccc(C(F)(F)F)cc3)n1)=Nc1ccccc1-2,22% (inactive)
13,Cc1ccc(C(=O)O)c(N)c1C,108% (inactive)
14,CC(=O)n1nc(C(=O)OC(C)(C)C)c2cc(F)c(F)cc21,102% (inactive)
15,COc1cc(N=C2C(=O)N(Cc3ccccc3)c3ccccc32)cc(OC)c1OC,103% (inactive)
16,NC(N)=NS(=O)(=O)c1ccc(Nc2ccc3nnc(-c4ccncc4)n3n2)cc1,98.3% (inactive)
17,CC(=O)c1ccc(NCn2nc(-c3ccc(Cl)cc3)oc2=S)cc1,106% (inactive)
